NPC1 promoter act – activates the NPC1 promoter | AID 485313 | Huh7 NPC1 promoter luciferase reporter, 24 h | 2.4% of 320,000 active | Potency, µM (doses to about 9.22 µM), usual class: activators; also: nearly all actives have a fitted effect of over 60% in size
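Huh7 cells stably carrying NPC1 promoter–luciferase, plated in Opti-MEM with 10% FBS for 2 h, were exposed to compound in DMSO for 24 h at 37 °C; luciferase reagent was added for 10 min and luminescence read.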
FLuc modulator – counter-screen for miR-21 project: firefly luciferase inhibitors or activators; purified FLuc, Km substrates, luminescence inhibition; Potency, µM (top dose mostly 57.5 µM), actives largely listed as inhibitors; 6.9% of 360,000 active; AID 588342; also: nearly all actives have a fitted effect of over 55% in size
Target sequence (P08659 whole entry, looked up): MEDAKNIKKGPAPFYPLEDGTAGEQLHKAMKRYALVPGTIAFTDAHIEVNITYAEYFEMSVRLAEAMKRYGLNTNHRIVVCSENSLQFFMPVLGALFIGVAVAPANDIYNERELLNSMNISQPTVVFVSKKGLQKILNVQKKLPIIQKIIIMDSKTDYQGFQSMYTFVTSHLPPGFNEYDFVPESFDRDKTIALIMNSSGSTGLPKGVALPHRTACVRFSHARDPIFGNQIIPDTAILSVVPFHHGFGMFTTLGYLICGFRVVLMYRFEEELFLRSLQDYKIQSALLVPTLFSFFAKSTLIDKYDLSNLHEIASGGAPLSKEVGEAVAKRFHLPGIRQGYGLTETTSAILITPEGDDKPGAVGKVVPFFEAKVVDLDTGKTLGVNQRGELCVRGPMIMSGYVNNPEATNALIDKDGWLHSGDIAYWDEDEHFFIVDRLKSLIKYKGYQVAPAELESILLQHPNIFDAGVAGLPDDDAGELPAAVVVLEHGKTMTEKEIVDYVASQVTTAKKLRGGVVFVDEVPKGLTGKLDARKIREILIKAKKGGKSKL
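Purified P. pyralis luciferase, 10 nM final, with Km-level 10 uM D-luciferin and 10 uM ATP in 50 mM Tris acetate pH 7.5, 10 mM Mg acetate, 0.01% Tween-20, 0.05% BSA; 6-point qHTS titration about 60 µM downward; luminescence read.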
ELG1 DNA repair – blocks ELG1-dependent DNA repair in HEK293T cells | Potency, µM (series often up to 46.1 µM), most hits filed as inhibitors | HEK293T ELG1-luciferase reporter, luminescence, 16 h; DNA damage induced by 5-fluorouridine | AID 504467 | 2.3% of 330,000 active; also: nearly all actives have a fitted effect of over 55% in size
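HEK293T cells expressing luciferase-tagged ELG1 (2,000/well) received 5-Fluorouridine plus compound or DMSO for 16 hr at 37 °C. Luciferase was read by ONE-Glo luminescence after 30 min at room temperature.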
SMN2 splice enh – SMN2 splice variant enhancement; HEK293 SMN2-luciferase splicing reporter, luminescence, 30-36 h; Potency, µM (doses to about 46.1 µM), actives largely listed as activators; 2.8% of 210,000 active; also: nearly all actives have a fitted effect of over 55% in size
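HEK293 cells carry an SMN2 […]–luciferase reporter in which exon 7 inclusion puts luciferase in frame. Cells were plated 10-12 h before compound addition, then incubated 30-36 h at 37C. ONE-Glo luminescence was read; sodium butyrate at 4.5 mM final served as control.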
Rab9 promoter act – activates the Rab9 promoter | Huh7 Rab9 promoter-luciferase reporter, luminescence, 24 h | Potency, µM (doses to about 9.22 µM), most hits filed as activators | 2.8% of 320,000 active | AID 485297; also: nearly all actives have a fitted effect of over 60% in size
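Luciferase signal after 10 min detection reagent at ambient indicates Rab9 promoter upregulation; stably transfected Huh7 cells were treated 24 h with compound in DMSO at 37 °C, 5% CO2.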
ELG1 genotox – genotoxicity induction in ELG1-luciferase HEK293T cells | Potency, µM (doses to about 46 µM), actives largely listed as activators | 1.3% of 330,000 active | HEK293T ELG1-luciferase reporter, luminescence, 16 h; also: nearly all actives have a fitted effect of over 60% in size
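Genotoxicity was scored as increased ELG1-luciferase reporter signal, measured by ONE-Glo luminescence (30 min, room temperature). Compound or vehicle exposure of the HEK293T reporter cells lasted 16 hr at 37°C.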
A number is an active result; n = inactive; u = inconclusive; x = no result shown. Hits are enriched below; roughly 9.2% of the tested compounds scored in any of these assays. Calls follow the shape of the dose curve; as a rule, active = well fitted curve in the direction sought with a large enough effect; inconclusive = small, poorly fitted or top-dose-only effect, or another doubt; inactive = no such curve, though single readings can be large; an effect the other way counts as inactive or inconclusive.

SMILES	NPC1 promoter act	FLuc modulator	ELG1 DNA repair	SMN2 splice enh	Rab9 promoter act	ELG1 genotox
O=c1c(/C=C(\O)c2ccc(F)cc2)nc2ccccc2n1-c1ccccc1	n	u	n	n	u	u
CCCN1Cc2cccc(C(=O)Nc3ccc(CC)cc3)c2C1=O	n	2.7µM	u	n	n	n
C/C(CCc1ccc2c(c1)OCO2)=N\N=C1\NC(=O)CC(C(=O)Nc2ccccc2F)S1 (centres undefined)	n	u	n	n	n	n
O=C(CCN1C(=O)/C(=C/c2ccccc2)SC1=S)NCCCN1CCOCC1	n	n	n	x	n	n
Cc1ccc(Nc2c(-c3ccc(N4CCOCC4)cc3)nc3ncccn23)cc1	n	u	n	n	n	n
COc1ccc(N2CCN(c3c(S(=O)(=O)c4ccccc4)cnc4ccc(OC)cc34)CC2)cc1	n	n	18.4µM	x	n	n
CC(=O)Nc1cccc(C(=O)NNC(=O)c2ccccc2-n2cccc2)c1	n	n	n	x	n	n
Cc1c(/N=C(\[O-])Nc2ccc(Br)cc2)sn[n+]1C	0.28µM	1.1µM	u	x	0.1µM	0.37µM
O=C(O)c1cc(N=Cc2c(O)c3ccccc3oc2=O)ccc1O	n	7.57µM	n	x	n	n
Cc1ccccc1-c1nnc(-c2cccs2)o1	n	12µM	u	20µM	u	u
CC1CCc2c(sc(/N=C/N(C)C)c2C#N)C1 (centres undefined)	n	15.1µM	u	n	4.47µM	u
Cc1ccc(OCC(=O)N/N=C\c2ccc(-c3cccc(C(=O)O)c3)o2)c(C)c1	n	6.7µM	u	n	n	n
O=[N+]([O-])c1ccccc1/C=N/OCc1ccccc1	4µM	11µM	u	x	u	u
COC(=O)c1ccc(C2Nc3c(C)cc(C)cc3C3C=CCC32)cc1 (centres undefined)	x	n	x	n	x	x
O=C(Nc1nnc(C2CCCO2)s1)c1ccc(Br)cc1 (centres undefined)	3.5µM	u	u	n	u	u
CC1Sc2ccc(S(=O)(=O)N3CCC(C(=O)N(C)Cc4ccccc4)CC3)cc2NC1=O (centres undefined)	n	n	7.3µM	x	n	n
CSc1ccc(CCNC(=O)CN2C(=O)COc3ccc(S(=O)(=O)N4CCCCCC4)cc32)cc1	x	n	x	n	x	x
CCOc1ccc(C(CC(=O)O)NC(=O)COc2ccc3ccccc3c2)cc1OC (centres undefined)	n	n	n	x	n	n
Cc1nc2c(N=Nc3ccccc3F)c(N)nn2c(N)c1C#N	u	u	n	n	u	n
COc1ccc(CCNC(=O)c2ccccc2NC(=O)C2=C(C)OCCS2)c(OC)c1	n	u	18µM	x	n	n
O=C(Cc1ccccc1)NNC1=NS(=O)(=O)c2ccccc21	n	u	n	x	n	n
Cc1cc(C)n(-c2nc(-c3cccc(Cl)c3)cs2)n1	u	11µM	u	n	u	u
Cc1cc(C)cc(OCC(=O)Nc2cccc(C(=O)O)c2)c1	u	15µM	u	u	u	n
Cc1ccc(NC(=O)C(=O)c2c[nH]c3ccccc23)cc1	0.63µM	1.5µM	u	x	0.79µM	u
COc1ccc(/C(N)=N/OC(=O)c2cccs2)cc1	1.4µM	1.9µM	u	x	1.3µM	8.2µM
SMILES	NPC1 promoter act	FLuc modulator	ELG1 DNA repair	SMN2 splice enh	Rab9 promoter act	ELG1 genotox
COc1ccc(NC(=S)Nc2ccc(S(=O)(=O)N3CCOCC3)cc2)c(OC)c1	n	n	23.1µM	n	n	n
Cc1ccc(S(=O)(=O)N(C)C)cc1NC(=O)COC(=O)/C(=C/c1ccc(F)cc1)c1cccs1	n	n	u	n	n	n
CCC(CC)C(=O)Nc1cccc(C(=O)Nc2ccc3c(c2)OCO3)c1	n	u	u	8.9µM	n	n
O=c1c2c3c(sc2nc2n1CCCC2)CCCCC3	n	23.9µM	u	n	n	u
CCCCCCCC(=O)NNC(=O)CC(=O)Nc1ccccc1C(=O)O	n	n	n	n	n	n
CCNC(=O)COc1ccc(F)cc1C(=O)c1cnn(-c2ccccc2)c1	n	n	n	x	n	n
CCCc1cc(=O)oc2cc(C)cc(OCC(=O)NCCN3CCOCC3)c12	n	n	n	x	n	n
O=C1OCCC1Sc1nnc(-c2ccc(Br)cc2)o1 (centres undefined)	n	6µM	n	n	n	n
C/C(=N\OC(=O)c1ccc(Cl)cc1)c1sc(-c2ccccc2)nc1C	4µM	n	u	u	4µM	u
Cc1onc(-c2ccccc2)c1C(=O)Nc1sc2c(c1C#N)CCC(C)C2 (centres undefined)	n	u	u	n	n	n
Cc1cc(N/N=C/c2cccc(Cl)c2)nc(-n2nc(C)cc2C)n1	n	n	16µM	x	n	n
O=C1NC(=S)S/C1=C\c1cc2ccccc2nc1N1CCCCC1	n	n	16µM	x	n	n
CC(C)(C)c1ccc(-c2noc(CCC(=O)N3CCOCC3)n2)cc1	u	2.39µM	u	u	1.78µM	u
CCOC(=O)c1ccccc1NC(=O)COC(=O)C(CCSC)NC(=O)COc1ccccc1 (centres undefined)	n	n	n	x	n	n
O=C(NCc1cccs1)c1cc2ccccc2o1	n	19µM	u	n	n	n
CC(=O)Nc1ccccc1NC(=O)c1ccc(C)c(C)c1	n	n	n	n	n	n
CC1CC(C)CN(C(=O)CCn2c(=O)oc3ccccc32)C1 (centres undefined)	n	n	n	x	n	n
COc1cccc(N2CCN(c3ncc4c(n3)CCN(Cc3ccc(Br)cc3)C4)CC2)c1	x	n	x	x	x	x
O=[N+]([O-])c1ccc(Sc2cccc[n+]2[O-])c2nonc12	n	4.8µM	u	x	n	n
COc1ccccc1C(=O)NCC(=O)Nc1ccc2c(c1)CCC2	u	12µM	u	x	n	u
O=S(=O)(Nc1ccc(-c2ccc3nncn3n2)cc1)c1cccs1	n	n	n	x	n	n
COc1ccc(CNc2ccc([N+](=O)[O-])cn2)cc1	3.2µM	11µM	u	x	4µM	u
COCCN=C1Sc2nc3cc(C)c(C)cc3cc2CN1Cc1cccs1	n	n	u	x	n	n
Cc1cc(Cl)cc2c(N=Nc3ccccc3C(=O)O)c(O)[nH]c12	u	12µM	u	x	u	n
COc1ccc(NC(=O)c2c(-c3ccc(C)cc3)nnc3ccccc23)c(OC)c1	x	n	x	x	x	x
COc1cccc(CN(C)C(=O)c2ccc(Oc3ccccc3)cc2)c1OC	n	n	n	x	n	n
COc1ccc(-c2ccc(SCC(=O)c3cccs3)nn2)cc1	n	11µM	u	13µM	n	u
Cn1c(SCc2cccc(F)c2)nnc1-c1cnccn1	u	n	u	x	u	u
Cc1ccccc1Cn1nnc(-c2ccc3c(c2)OCO3)n1	n	15.1µM	u	3.98µM	u	n

Screening results from PubChem BioAssay.
